Screening data as filed in PubChem BioAssay.
Most compounds without a hit are left out; they make up all but 0.92% or so of the library.
CIT2 TOR yeast – alters CIT2-GFP fluorescence in TOR pathway yeast screen | S. cerevisiae CIT2-GFP strain, flow cytometry, 3 h; 100 means same as DMSO wells | GFP response vs DMSO, % at 10 µM | AID 2029 | 320,000 compounds, 0.065% hits;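 active = GFP response relative to DMSO above a set limit, near the screen mean plus 3 SD, cut at about 150% in these data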;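 note: ratio of well median GFP fluorescence to mean of DMSO wells on the plate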
AGP1 TOR yeast – yeast TOR pathway AGP1-GFP modulation | S. cerevisiae AGP1-GFP multiplex flow cytometry, 3 h; GFP as percent of DMSO wells | GFP response vs DMSO, % at 10 µM | 320,000 compounds, 0.02% hits;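 active = GFP response relative to DMSO above a set limit, near screen average plus 3 SD, cut at about 150% in these data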;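 note: median GFP channel fluorescence of the gated AGP1 strain per well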
LAP4 TOR yeast – yeast TOR pathway LAP4-GFP modulation. 320,000 compounds, 0.34% hits. S. cerevisiae LAP4-GFP multiplex, flow cytometry GFP, 3 h; median GFP as percent of DMSO wells. GFP response vs DMSO, % at 10 µM;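 active = GFP response vs DMSO above a set limit, about the screen mean plus 3 SD, cut at about 150% in these data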
MEP2-GFP yeast – modulators of TOR pathway MEP2-GFP in S. cerevisiae; AID 2016; 330,000 compounds, 0.51% hits; GFP response vs DMSO, % at 10 µM; S. cerevisiae MEP2-GFP strain, flow cytometry GFP, 3 h; 100% = DMSO control level;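 active = GFP response versus DMSO above a set limit, roughly screen mean plus 3 SD, cut at about 180% in these data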;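 note: median GFP fluorescence of the barcode-gated MEP2-GFP cells per well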
RPL19A TOR yeast – yeast TOR pathway RPL19A-GFP modulation. S. cerevisiae RPL19A-GFP strain, flow cytometry, 3 h; active compounds read low. percent response vs DMSO, % at 10 µM. 330,000 compounds, 0.3% hits;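 active = percent response vs DMSO below 50%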;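 note: median channel GFP fluorescence of the barcoded RPL19A-GFP strain; ratio of sample median GFP to plate DMSO average so 100% = DMSO; lower means less RPL19A-GFP as with rapamycin TOR inhibition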
LAP4 cherry2 – second confirmation of modulators of TOR reporter LAP4-GFP in yeast; shares compounds with LAP4 TOR yeast; S. cerevisiae LAP4-GFP strain, flow cytometry GFP, 3 h; GFP response vs DMSO, % at 10 µM; 590 compounds, 20% hits; AID 2621;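 active = GFP signal as percent of the solvent control above about 150%, meaning raised reporter expression, limit read from the data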;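 note: ratio of well median GFP fluorescence to plate DMSO mean so 100% = DMSO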
MEP2 cherry2 – second confirmation of modulators of TOR reporter MEP2-GFP in yeast; S. cerevisiae MEP2-GFP strain, flow cytometry GFP, 3 h; shares compounds with LAP4 TOR yeast; 590 compounds, 10% hits; GFP response vs DMSO, % at 10 µM;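 active = GFP signal above 150% of the solvent control wells, that is a rise of more than half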;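 note: median channel GFP fluorescence of all gated yeast cells per well; ratio of median GFP to plate DMSO average so 100% = DMSO level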
RPL19A GFP CP2 – second confirmation of modulators of TOR reporter RPL19A-GFP in yeast. shares compounds with LAP4 TOR yeast. S. cerevisiae RPL19A-GFP strain, flow cytometry GFP, 3 h; active compounds read low; 100% means same as DMSO wells. GFP response vs DMSO, % at 10 µM. 590 compounds, 3% hits;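 active = under 65% GFP response relative to DMSO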;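 note: median GFP channel fluorescence per well over the all cells gate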
CIT2-GFP pick2 – second confirmation of modulators of TOR reporter CIT2-GFP in yeast | shares compounds with LAP4 TOR yeast | S. cerevisiae CIT2-GFP strain, flow cytometry GFP, 3 h; DMSO control wells read 100% | GFP response vs DMSO, % at 10 µM | 590 compounds, 8% hits | AID 2624;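 active = GFP response vs DMSO above about 150%, limit read from the data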;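 note: median green fluorescence per well over all gated yeast cells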
AGP1 GFP CP2 – second confirmation of modulators of TOR reporter AGP1-GFP in yeast; percent response vs DMSO, % at 10 µM; 590 tested, under 10 active; S. cerevisiae AGP1-GFP strain, flow cytometry GFP, 3 h; shares compounds with LAP4 TOR yeast;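 active = over 150 percent of DMSO response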;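 note: median GFP channel fluorescence over all cells without mother daughter split; sample median GFP divided by mean DMSO control so 100% equals DMSO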
Yeast autofluor – yeast s288c autofluorescence artifact, counter-screen; shares compounds with LAP4 TOR yeast; S. cerevisiae s288c, 520 nm autofluorescence, flow cytometry, 3 h; active compounds read high; zero means same as solvent-only cells; fluorescence change (kMESF span) at 33 µM; 610 tested, under 10 active;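 active = fluorescence span over the dose series, or activity score, above about 33, limit read from the data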
s288c autofl DR – yeast s288c autofluorescence artifact in dose response | shares compounds with LAP4 TOR yeast | S. cerevisiae s288c parental, compound autofluorescence, flow cytometry, 3 h | fluorescence change (span) at 33 µM | 110 tested, under 10 active | AID 488829;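 active = fluorescence change span, or the activity score built from it, above 25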
TORC1 bypass gr – compounds blocking wildtype yeast growth but not TORC1 bypass cells. S. cerevisiae BY4741 spot growth rating, 48-72 h; active compounds read low. shares compounds with LAP4 TOR yeast. AID 504456. growth rating (0-3) at 30 µM. 120 tested, under 10 active;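 active = growth rating at most 1 for wild type yeast while the TORC1 bypass strain still grows fully, rated 3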
Starred values were filed as active, the others as inactive; ? = inconclusive; · = not tested or not shown; [ ] = another dose, or the depositor's remark.

SMILES	CIT2 TOR yeast	AGP1 TOR yeast	LAP4 TOR yeast	MEP2-GFP yeast	RPL19A TOR yeast	LAP4 cherry2	MEP2 cherry2	RPL19A GFP CP2	CIT2-GFP pick2	AGP1 GFP CP2	others
CCCCn1c(SCC(=O)Nc2sc3c(c2C(N)=O)CCC3)nnc1-c1ccccc1	?	?	79	252*[may fluoresce violet]	16*[may fluoresce violet]	·	·	·	·	·
C=CCOc1ccc(/C=C/C(=O)OCC(=O)NCCCc2ccccc2)cc1	95	103	101	114	97	·	·	·	·	·
CC(C)C[C@@H](CN=[N+]=[N-])N1CCN(Cc2ccccc2)CCC1=O	91	79	123	87	93	·	·	·	·	·
CCn1c(C)cc(C(=O)CN2C(=O)c3ccccc3S2(=O)=O)c1C	88	97	92	97	94	·	·	·	·	·
O=C(COc1ccccc1)N1CCN(c2ncnc3c2cnn3-c2ccccc2)CC1	85	103	95	190*	94	·	·	·	·	·	Yeast autofluor=0
O=S(=O)(Nc1ccccc1F)c1cccc(NC(=S)NCCN2CCOCC2)c1	96	99	99	90	94	·	·	·	·	·
N#Cc1c(-c2ccc(F)cc2)ccnc1N1CCOCC1	87	94	116	92	98	·	·	·	·	·
COc1ccc(C2=CC3=C(Br)C(=O)C(C)(OC(=O)c4cccs4)C(=O)C3=CO2)cc1 (stereo not given)	?	18	141	159	65	·	·	·	·	·
Clc1ccc2ccc3cccnc3c2n1	100	99	88	98	104	·	·	·	·	·
O=S(=O)(O)c1cccc2c(N=Nc3ccc(O)c4ncccc34)cccc12	105	101	92	105	103	·	·	·	·	·
Cc1ccc2nc3c(cc(C(=O)NCC4CCCO4)c(=N)n3CC3CCCO3)c(=O)n2c1 (stereo not given)	?	?	?	121	63	·	·	·	·	·
O=c1[nH]c(-c2ccc(Cl)cc2)cs1	84	81	120	94	63	104	112	99	102	105	Yeast autofluor=0.1
COc1cc(/C=C2\C(=O)ON=C2c2ccccc2)cc(OC)c1OC	76	75	143	90	78	195*	120	96	123	94	Yeast autofluor=0
CC1=NN(c2ccccc2)C(=O)C1C(c1ccccc1[N+](=O)[O-])C(C#N)C#N (stereo not given)	·	·	·	·	·	·	·	·	·	·	s288c autofl DR=0.42;TORC1 bypass gr=3
N#C/C(N=Nc1ccccc1O)=N\Nc1ccccc1O	77	74	183*	92	97	138	110	100	110	90
FC(F)(F)c1ccc(NCCc2ccccc2)nc1	102	93	96	109	104	·	·	·	·	·
CCN=C1S/C(=C\c2ccc(N3CCOCC3)cc2C)C(=O)N1CC	110	104	97	106	109	·	·	·	·	·
Cc1ccc(C(=O)O/N=C(\N)Cc2cccs2)c(Cl)c1	129	54	232*	108	87	·	·	·	·	·	Yeast autofluor=0.9
Cc1ccc(S(=O)(=O)/C(C#N)=C/c2c(Oc3ccc(Cl)cc3)nc3c(C)cccn3c2=O)cc1	104	21	81	384*	52	102	101	101	95	100
CNc1nc(N)c([N+](=O)[O-])c(Nc2ccc(F)cc2)n1	·	·	·	·	·	·	·	·	·	·	s288c autofl DR=0.42;TORC1 bypass gr=3
O=C(O)c1ccccc1OCCOc1ccccc1C(=O)O	93	102	106	100	100	·	·	·	·	·
Cc1cc(C)cc(NC(=O)Cn2nnc(C(=O)NCc3ccco3)c2N)c1	109	111	108	107	105	·	·	·	·	·
CCN(CC)c1ccc2c(C)c(Cl)c(=O)oc2c1	92	91	100	96	103	·	·	·	·	·
Clc1cc(Cl)cc(Nc2cc(NC3CCCCC3)nc(NCc3ccccc3)n2)c1	·	·	·	·	·	·	·	·	·	·	s288c autofl DR=0.37;TORC1 bypass gr=3
Cn1cccc1C1CCCN1CC(=O)Nc1ccc(C(N)=O)cc1 (stereo not given)	100	96	94	100	95	·	·	·	·	·
SMILES	CIT2 TOR yeast	AGP1 TOR yeast	LAP4 TOR yeast	MEP2-GFP yeast	RPL19A TOR yeast	LAP4 cherry2	MEP2 cherry2	RPL19A GFP CP2	CIT2-GFP pick2	AGP1 GFP CP2	others
O=C(CCC1CCCNC1)c1ccccc1 (stereo not given)	110	102	96	111	107	·	·	·	·	·
COCCCNC(=O)C(=O)NCC1CCCN1S(=O)(=O)c1cccs1 (stereo not given)	67	100	205*	106	77	101	103	101	101	99
C#CCOCCOCCOCCNc1nc(N2CCN(C(=O)CCCCCCCCCCNC(=O)Cn3cc(CCCCCN)nn3)CC2)nc(N2CCN(C(=O)CCCCCCCCCCNC(=O)[C@H]([C@@H](C)CC)n3cc(CCCCN=C(N)N)nn3)CC2)n1	78	77	151*	81	86	114	133	96	117	106
CCOc1ccc(C(C)=O)cc1N1C(=O)C2C3C=CC(O3)C2C1=O (stereo not given)	87	78	203*	84	98	·	·	·	·	·	Yeast autofluor=0.51
COc1cc(/C=C/C(=O)c2c(O)ccc3c(C)cc(=O)oc23)ccc1O	61	88	160*	91	89	·	·	·	·	·
O=C(/C=C/c1ccccn1)c1ccc(Br)cc1O	81	88	155*	84	87	165*	119	91	96	95	Yeast autofluor=1.5
COc1ccc(-c2noc(Cn3cc(S(=O)(=O)N4CCCC4)ccc3=O)n2)cc1	111	108	113	110	103	·	·	·	·	·
CCCCCCSc1ccc(-c2nc3ccccn3c2NCCCC)cc1	88	92	161*	104	99	125	108	97	101	94
CC(Sc1nn(-c2ccccc2)c(=S)s1)C(=O)NCC1CCCO1 (stereo not given)	97	107	107	106	103	·	·	·	·	·
